The text below walks through data of PubChem BioAssay (NCATS).

The structures appear in SMILES notation. Where “and” joins values, the source holds several entries; their conditions need not be identical. Equal values may be shown once. Results filed as inconclusive are left out. Calls of active or inactive are those of the source. Unless noted, the call rests on the fitted dose curve; in most records, active means well fitted curve in the direction sought with a large enough effect; inconclusive means small, poorly fitted or top-dose-only effect, or another doubt; inactive means no such curve, though single readings can be large; an effect the other way counts as inactive or inconclusive.

Test [1] is described as follows: Cell Viability - LYMP2-014 (AID 983).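 Further: plate controls were DMSO only for no effect and 92 µM tetraoctylammonium bromide for full effect; nearly all actives have a fitted effect of over 50% in size.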 The essentials: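 Decrease in intracellular ATP after 24 hr treatment at 37 C, measured by luciferase luminescence, indicated cytotoxicity. Concentration-response data were fitted with the standard Hill equation to give AC50.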
Test [2] is described as follows: Cell Viability - LYMP2-016 (AID 984).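 Further: cells exposed to compound for 24 hours at 37 °C; on the % scale 0 is the no-effect control and ±100 the full control effect; nearly all actives have a fitted effect of over 55% in size.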 The essentials: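 Cytotoxicity was scored by luminescent ATP content (CellTiter-Glo) after 24 h compound exposure at 37 C of a human lymphoblastoid line at 2500 cells/well. Concentration-response data were fitted to the Hill equation for AC50.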
Test [3] can be described thus: Cell Viability - LYMP2-018 (AID 985).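 Further: compound exposure lasted 24 hr at 37 °C; plate controls were DMSO only for no effect and tetraoctylammonium bromide at 92 µM for full effect; nearly all actives have a fitted effect of over 50% in size.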 The method, boiled down:
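Acute cytotoxicity is scored as a concentration-dependent drop in intracellular ATP after 24 hr exposure of the lymphoblastoid line in complete culture medium, measured by luciferase luminescence. Potency is expressed as AC50 from Hill modelling.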

A short description of test [4]: Cell Viability - LYMP2-020 (AID 986).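 Further: plate controls were DMSO only for no effect and tetraoctylammonium bromide at 92 µM for full effect; nearly all actives have a fitted effect of over 55% in size.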 The method, boiled down: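 Acute cytotoxicity in a human lymphoblastoid line is scored as a concentration-dependent fall in cellular ATP after 24 hr at 37 C in complete medium. The positive control is tetraoctylammonium bromide, and potency is given as Hill-fit AC50.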
Test [5] is described as follows: Cell Viability - LYMP2-022 (AID 987).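 Further: cells exposed to compound for 24 hr; 0% = DMSO alone and full effect = tetraoctylammonium bromide at 92 µM; nearly all actives have a fitted effect of over 55% in size.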 The essentials:
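Acute toxicity in a human lymphoblastoid line is scored as decreased intracellular ATP after 24 hr compound treatment at 37 C. ATP is measured by CellTiter-Glo luminescence; curves are fitted with the Hill equation to give AC50.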

A short description of test [6]: Cell Viability - LYMP2-024 (AID 988).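 Further: cells exposed to compound for 24 hr at 37 °C; plate controls were DMSO only for no effect and 92 µM tetraoctylammonium bromide for full effect; nearly all actives have a fitted effect of over 60% in size.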 The essentials: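 Acute toxicity is measured as concentration-dependent loss of intracellular ATP in a human lymphoblastoid line treated 24 hours at 37 C. Luciferase luminescence quantifies ATP; AC50 values come from standard Hill-equation modelling.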
The nature of test [7]: Cell Viability - LYMP2-026 (AID 989). Further: on the % scale 0 is the no-effect control and ±100 the full control effect; nearly all actives have a fitted effect of over 50% in size. The method, boiled down:
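Concentration-dependent loss of intracellular ATP in human lymphoblastoid cells after 24 hr at 37 C, quantified by luciferase luminescence. AC50 derived from standard Hill equation.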

Test [8] concerns the target Alpha-galactosidase A (Homo sapiens) (UniProt P06280). Description: Counterscreen for Glucocerebrosidase Inhibitors: qHTS Assay for Human alpha-Galactosidase at pH 4.5 (AID 992). Further: 0% is about no effect. The method, boiled down:
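Read-out is 4-methylumbelliferone fluorescence (365 nm excitation, 440 nm emission) after a pH 10 NaOH/glycine stop. Reactions held 2 nM enzyme and 80 uM substrate at pH 4.5 for 20 min at room temperature.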

Test [9] is described as follows: Cell Viability - LYMP1-002 - Assay at 24 hr (AID 993). Further: on the % scale 0 is the no-effect control and ±100 the full control effect. The method, boiled down: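 qHTS, LYMP1-002 lymphoblastoid, 24 h cpd, 37 C, CellTiter-Glo ATP luminescence; AC50 via Hill eq.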
Test [10] can be described thus: Cell Viability - LYMP1-002 - Assay at 40 hr (AID 994).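 Further: 0% = DMSO only and full inhibition = 92 µM tetraoctylammonium bromide; nearly all actives have a fitted effect of over 60% in size.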 The essentials: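 Viability in the human lymphoblastoid line was measured as intracellular ATP via CellTiter-Glo after 40 hr compound exposure. Tetraoctylammonium bromide served as positive control.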
The target in test [11] is alpha-glucosidase (Oryza sativa, rice) (UniProt Q653V4). The experiment in a line: Counterscreen for Glucocerebrosidase Inhibitors: qHTS Assay for Rice alpha-Glucosidase at pH 5.0 (AID 997).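 Further: 0% = full activity with enzyme and -100% = basal without enzyme.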 The method, boiled down:
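Rice alpha-glucosidase (4 nM final) with 400 uM 4-methylumbelliferyl-alpha-D-glucopyranoside in citrate buffer pH 5.0, 20 min at room temperature, stopped at pH 10; fluorescence 365/440 nm, compounds 0.7 nM–77 uM, AC50 from Hill fits.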
(In general: The purpose of a counterscreen is to sort out artefacts and off-target activity.)

Test [12] addresses DNA repair nuclease/redox regulator APEX1 (Homo sapiens) (UniProt P27695). The experiment in a line: qHTS Validation Assay for Inhibitors of the Human Apurinic/apyrimidinic Endonuclease 1 (APE1) (AID 1705; further: potency means the concentration at half of the fitted maximal effect;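 on activity change, negative = inhibition: TAMRA fluorescence gain over two minutes as APE1 cuts a quenched THF abasic duplex; on the % scale 0 is the no-effect control and ±100 the full control effect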). The essentials: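 Activity read as rising fluorescence (598 nm emission, 525 nm excitation) from incision of a TAMRA/BHQ-2 duplex carrying a THF abasic site (50 nM). Compound and enzyme sat 15 min at RT before substrate start; signal change between first and third 60-s reads.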
A general note: qHTS replaces the single test concentration by a dilution series.

Test [13] in a line: Counterscreen for APE1 Inhibitors: Fluorescent Dye Displacement Validation Assay (AID 1707).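 Further: plate controls were ThO with dsDNA and no compound for no effect and ThO without dsDNA for full effect.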 The method, boiled down:
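ThO 250 nM + dsDNA 50 nM (THF abasic site, 5'-TAMRA), Tris-HCl pH7.5/50mM NaCl/2 mM MgCl2/0.01% Tween-20; compounds pin-transferred; ex 480/em 540 nm endpoint. Neutral = no compound; no-DNA ThO wells = negative control.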

The target in test [14] is Endonuclease 4 (Escherichia coli (strain K12)) (UniProt P0A6C1). Description: Counterscreen for APE1 Inhibitors: qHTS Validation Assay for Inhibitors of Endonuclease IV (AID 1708). Further: on the % scale 0 is the no-effect control and ±100 the full control effect. The method, boiled down:
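Enzymatic AP-site incision assay using a double-stranded THF substrate labelled with TAMRA and BHQ-2; released fluorescence signals activity. Enzyme 2 nM, substrate 50 nM, 15 min compound preincubation.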

A short description of test [15]: qHTS for differential inhibitors of proliferation of Plasmodium falciparum line 7G8 (AID 1815).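 Further: parasite growth measured after three days of incubation.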 Further: potency means the concentration at half of the fitted maximal effect.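 On activity change, negative = inhibition: plate controls were vehicle wells for no effect and reference inhibitor wells for full effect.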
A short description of test [16]: qHTS for differential inhibitors of proliferation of Plasmodium falciparum line GB4 (AID 1816).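 Further: parasite growth measured after 72 h incubation.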 Further: potency means the concentration at half of the fitted maximal effect.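 On activity change, negative = inhibition: 0% = vehicle DMSO and -100% = reference inhibitor.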 The settings on record: Potency: Plasmodium falciparum GB4 proliferation inhibition.
A short description of test [17]: qHTS for differential inhibitors of proliferation of Plasmodium falciparum line 3D7 (AID 1876). Further: potency means the concentration at half of the fitted maximal effect.
Test [18] can be described thus: qHTS for differential inhibitors of proliferation of Plasmodium falciparum line D10 (AID 1877).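 Further: parasites grown with compound for 72 h before DNA staining.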 Further: potency means the concentration at half of the fitted maximal effect.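 On activity change, negative = inhibition: plate controls were vehicle wells for no effect and reference inhibitor wells for full effect.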
Test [19] in a line: qHTS Assay for Lipid Storage Modulators (AID 1519; calls by dose curve; on activity change, negative = inhibition: on the % scale 0 is the no-effect control and ±100 the full control effect). The settings on record: Drosophila S3 cells, BODIPY lipid droplet/cell ratio, laser cytometry, cells loaded with oleic acid; for activity change, negative = inhibition: at 57.5 µM (top of the series). The method, boiled down:
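Cells seeded at 5,000 per well were treated with compounds over a concentration series and loaded with oleic acid (400 uM, as added). Lipid droplet fluorescence (488 nm excitation, 500-530 nm channel) was read by laser-scanning cytometry and normalized to 20 uM Triacsin C.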

Where [20] appears, read: measured here: cell count channel max response.
Setting [21] is: measured here: lipid channel max response.

Chain of Alpha-galactosidase A (Homo sapiens) (P06280 whole entry, looked up): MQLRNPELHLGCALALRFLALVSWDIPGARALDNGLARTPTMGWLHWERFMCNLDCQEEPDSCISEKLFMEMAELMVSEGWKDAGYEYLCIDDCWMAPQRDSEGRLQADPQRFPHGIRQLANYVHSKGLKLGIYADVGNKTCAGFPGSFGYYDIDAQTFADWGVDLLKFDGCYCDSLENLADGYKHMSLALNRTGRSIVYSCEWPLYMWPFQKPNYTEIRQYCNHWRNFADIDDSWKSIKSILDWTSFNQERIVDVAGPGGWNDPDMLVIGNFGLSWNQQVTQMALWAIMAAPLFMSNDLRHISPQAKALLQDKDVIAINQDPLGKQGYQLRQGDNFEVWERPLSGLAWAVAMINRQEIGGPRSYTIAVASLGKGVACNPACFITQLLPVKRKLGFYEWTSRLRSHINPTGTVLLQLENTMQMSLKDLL
Chain of DNA repair nuclease/redox regulator APEX1 (Homo sapiens) (P27695 whole entry, looked up): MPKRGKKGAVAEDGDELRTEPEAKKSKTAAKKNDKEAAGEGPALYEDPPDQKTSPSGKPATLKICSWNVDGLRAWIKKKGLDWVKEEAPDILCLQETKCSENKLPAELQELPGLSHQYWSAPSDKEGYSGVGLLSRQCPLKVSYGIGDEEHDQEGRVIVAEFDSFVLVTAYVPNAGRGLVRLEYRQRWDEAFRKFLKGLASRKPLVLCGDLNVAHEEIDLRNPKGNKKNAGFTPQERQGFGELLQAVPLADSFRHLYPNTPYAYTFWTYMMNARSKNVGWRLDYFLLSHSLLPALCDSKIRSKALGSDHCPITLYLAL

For the compound `NC(=O)c1ccccc1`, the outcome in test [1], in test [2], in [3], in test [4], in [5] and in [6] was inactive. In addition, the outcome in [7], in test [8], in [9], in test [10] and in [11] was inactive. In addition, the Potency result in test [12], in test [13], in [14], in test [15], in test [16] and in test [17] was “inactive” in each case. Moreover, the Potency entry in test [18] is “inactive”.

`CC(=O)N[C@@H](Cc1c[nH]c2ccccc12)C(=O)OCc1cc(C(F)(F)F)cc(C(F)(F)F)c1`: the result in [8] and in test [11] was inactive. Moreover, the activity change, negative = inhibition in test [19] is -1.99% (inactive). In addition, the max response in test [19] (setting [20]) was -16.3%; in test [19] (setting [21]), -17.3%. For the same compound, the Potency entry in test [16], in test [17] and in test [18] was “inactive” throughout.

In the case of `CCCCCCCCCC[Si](C)(C)CCC(=O)NC(Cc1ccc(C)cc1)c1ccccc1` (stereo unspecified), the Potency result in test [12], in [13] and in test [14] was “inactive” each time.

For `CCn1c(=O)[nH]c2cc(Cl)c(Cl)cc21`, the result in test [8] and in test [11] was inactive. Besides, the Potency result in [12], in test [13], in test [14], in test [15], in test [16] and in [17] was “inactive” throughout. The Potency entry in test [18] was “inactive”.

In the case of `C/C(=C\c1ccc(C(=O)O)cc1)c1ccc2c(c1)C(C)(C)CCC2(C)C`, the compound was called inactive in [8] and in test [11]. The activity change, negative = inhibition in test [19] is -4.87% (inactive) and -0.58% (inactive). Further, the max response was -0.191% and 31.2% in test [19] (setting [20]); -3.14% and 29.9% in [19] (setting [21]). The Potency result in test [12], in [13] and in [16] was “inactive” each time.

As for `O=c1onc2cnc3ccccc3n12`, the compound was classed as inactive in test [8] and in [11]. Also, the activity change, negative = inhibition in [19] was 0.198% (inactive). Moreover, the max response is 54.3% in test [19] (setting [20]) and 54.9% in [19] (setting [21]). Also, the Potency result in [13] and in [14] was “inactive” throughout.

On to `CCCCCCCCCCCCCCSCC(=O)O`, for which the result in test [8] and in test [11] was inactive. For the same compound, the Potency entry in test [12], in test [13], in test [14], in [15], in test [16] and in [17] was “inactive” throughout. The Potency result in test [18] is “inactive”.

On to `N=C(N)c1ccc(OCCCCCOc2ccc(C(=N)N)cc2)cc1` (tested in a mixture with another compound), for which the outcome in test [8] and in [11] was inactive. Besides, the Potency entry in test [12], in test [13] and in test [14] was “inactive” throughout. The Potency was 0.282 µM (active) in test [15], 0.251 µM (active) in test [16], 0.0891 µM (active) in test [17] and 0.199 µM (active) in test [18].

Consider `C=CCN1CCc2c(cc(O)c(O)c2Cl)C(c2ccccc2)C1` (stereo unspecified), for which the Potency entry in test [12], in [13] and in test [14] was “inactive” each time. Moreover, the Potency is 5.01 µM (active) in [15], 5.01 µM (active) in test [16], 7.94 µM (active) in test [17] and 12.6 µM (active) in test [18].

As to `NC(=O)c1cc[n+](CC2=C(C(=O)O)N3C(=O)[C@@H](NC(=O)[C@@H](c4ccccc4)S(=O)(=O)[O-])[C@H]3SC2)cc1`, the Potency in [12] is 14.1 µM (active). Besides, the Potency result in test [13], in test [15], in test [16], in [17] and in test [18] was “inactive” throughout.

As for `CCCn1c(=O)c2[nH]c(C3CCCC3)nc2n(CCC)c1=O`, the call in test [8] and in [11] was inactive. Also, the Potency entry in test [12], in test [13] and in test [14] was “inactive” each time.

In the case of `O=C(O)c1ccccc1Nc1cccc(OCc2ccc3ccccc3n2)c1`, the compound was called inactive in test [8] and in test [11]. The Potency result in test [12], in test [13], in test [14], in test [17] and in [18] was “inactive” each time.
